The values that follow come from PubChem BioAssay (NCI).

Assay [1] can be described thus: NCI Yeast Anticancer Drug Screen. Data for the rad50 strain (AID 155).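 Further: 0% = growth of vehicle-only cultures of the same strain.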 The following applies: S. cerevisiae rad50 strain growth inhibition; at 50.0 µM; active compounds read high. In outline:
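Inhibition values express reduced yeast growth in compound-treated cultures relative to vehicle-treated controls.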

Assay [2] can be described thus: NCI Yeast Anticancer Drug Screen. Data for the mec2-1 strain (AID 157). The settings on record: S. cerevisiae mec2-1 strain, at 50.0 µM, active compounds read high. The method, boiled down:
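Strain: mec2-1 (DNA repair/cell cycle alteration). Compound exposure, then growth measured; inhibition expressed relative to vehicle.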

Assay [3] is described as follows: NCI Yeast Anticancer Drug Screen. Data for the sgs1 mgt1 strain (AID 161).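 Further: 0% = growth of cultures given vehicle only.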 The following applies: S. cerevisiae sgs1 mgt1 strain, at 50.0 µM, active compounds read high. In outline: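 Inhibition of yeast growth, normalised to vehicle-treated controls, is reported for a strain bearing genetic alterations in DNA damage repair.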
A short description of assay [4]: NCI Yeast Anticancer Drug Screen. Data for the cln2 rad14 strain (AID 165).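 Further: 0% = growth equal to vehicle treated cultures.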 The following applies: S. cerevisiae cln2 rad14 strain, at 50.0 µM, active compounds read high. In outline:
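Compounds are applied to the cln2 rad14 yeast strain, and growth is then compared with that of vehicle-treated cultures to give inhibition.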

Assay [5] is described as follows: NCI Yeast Anticancer Drug Screen. Data for the bub3 strain (AID 167). The settings on record: S. cerevisiae bub3 mutant strain, at 50.0 µM, active compounds read high. In outline: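 Steps: expose the mutant yeast strain to compound; grow alongside vehicle-treated cultures; measure growth; express inhibition against the vehicle cultures.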
Assay [6] can be described thus: NCI Yeast Anticancer Drug Screen. Data for the mlh1 rad18 strain (AID 175). The settings on record: S. cerevisiae mlh1 rad18 strain growth inhibition; at 50.0 µM; active compounds read high. In outline:
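Read-out is yeast growth inhibition, calculated against vehicle-only controls. The compound was applied to a strain engineered with DNA damage repair alterations.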

The structures appear in SMILES notation. This is part of a sample that, as a whole, favours compounds with a hit. Of some 79,000 tested, about 15% had one in any assay. A number with no mark means an inactive call. The source made the active and inactive calls. No stated cut-off is given here; in the data, active means growth inhibition above about 70%; inactive means the rest.

Regarding `O=C(O)Cn1c(=O)ccc2ccccc21`, the growth inhibition in assay [1] is 4.4%; in assay [2] it was -3.25%; in assay [3] it was -8.55%; in assay [4], -37.7%; in assay [5] it was -7.7%; in assay [6], 4.9%.

Regarding `c1ccc(CCCCc2ccc(CCCCc3ccccc3)cc2)cc1`, the growth inhibition in assay [1] was 12.2%; in assay [2], -3.55%; in assay [3], -2.45%; in assay [4], -6.35%; in assay [5], -2.2%; in assay [6], 6.1%.

As for `Cc1cc(C)c2[nH]c(=O)c(Br)c(C)c2c1`, the growth inhibition in assay [1] is 29.8%; in assay [2], 11.8%; in assay [3] it was 34.2%; in assay [4] it was 22.1%; in assay [5], 3.85%; in assay [6], 19.4%.

On to `O=CC(O)C(O)C(O)C1CNC(=S)O1` (stereo unspecified), for which the growth inhibition was 4.9% in assay [1]; -14.7% in assay [2]; -10.3% in assay [3]; -2.25% in assay [4]; 4.05% in assay [5]; 6.9% in assay [6].

Take `CCc1nnc2ncccn12`: the growth inhibition in assay [1] was -1.15%; in assay [2], -10.9%; in assay [3], 4.25%; in assay [4], -5.95%; in assay [5] it was 10.4%; in assay [6], -2.9%.

As to `O=C(/C=C/c1ccccc1)CC(=O)c1ccccc1.O=C(/C=C/c1ccccc1)CC(=O)c1ccccc1.[Cu]`, the growth inhibition in assay [1] was -17.1%; in assay [2], -10.7%; in assay [3] it was -15.7%; in assay [4] it was -35.8%; in assay [5], -2.45%; in assay [6], -15.9%.

Take `O=S(=O)(Cl)c1cccc2c(S(=O)(=O)Cl)cccc12`: the growth inhibition in assay [1] was 7%; in assay [2], 2.15%; in assay [3] it was 15.4%; in assay [4] it was -40.5%; in assay [5], -10.4%; in assay [6], 16.2%.

Turning to `CNC(=O)c1ccccc1C(O)c1ccc(C)cc1` (stereo unspecified), the growth inhibition in assay [1] was 7.65%; in assay [2], -6.3%; in assay [3], 17.6%; in assay [4], 23.4%; in assay [5], 37.6%; in assay [6] it was 20.6%.

In the case of `NC(CSSCC(N)=NCC12CC3CC(CC(C3)C1)C2)=NCC12CC3CC(CC(C3)C1)C2`, the growth inhibition is 99.4% (active) in assay [1]; 99.5% (active) in assay [2]; 99.5% (active) in assay [3]; 97.4% (active) in assay [4]; 98.8% (active) in assay [5]; 99.2% (active) in assay [6].

Turning to `Cc1c(O)cc(O)c(C=O)c1C`, the growth inhibition in assay [1] was 6.05%; in assay [2] it was -4.2%; in assay [3], 16.1%; in assay [4], 4.5%; in assay [5] it was -2.45%; in assay [6], 3.1%.

On to `COc1cc2c(cc1C/C=C/c1ccccc1)OCO2`, for which the growth inhibition was -11.4% in assay [1]; -15.9% in assay [2]; -0.9% in assay [3]; -9.5% in assay [4]; 17.1% in assay [5]; -6.4% in assay [6].

On to `Oc1cccc(Oc2cccc(Oc3cccc(O)c3)c2)c1`, for which the growth inhibition in assay [1] was -14.4%; in assay [2], -14.2%; in assay [3] it was -4.3%; in assay [4], -8.65%; in assay [5], 8.35%; in assay [6] it was -7.85%.

Regarding `CCC(=O)CC(=O)C(=O)OC`, the growth inhibition is 6.25% in assay [1]; 14.6% in assay [2]; -8.45% in assay [3]; -15.7% in assay [4]; 3.5% in assay [5]; 17% in assay [6].

As for `CSCCCO`, the growth inhibition in assay [1] is -12.8%; in assay [2], -20.6%; in assay [3], 10.5%; in assay [4], -39.1%; in assay [5] it was -2.45%; in assay [6], -7.4%.

For `O=S(=O)(O)Cc1ccccc1`, the growth inhibition in assay [1] was -29.9%; in assay [2], -21.9%; in assay [3], -19.1%; in assay [4], -24.4%; in assay [5], 2.45%; in assay [6], 2.35%.

With `OCCN(CCO)c1ccc2c(C(F)(F)F)cc(C(F)(F)F)nc2n1`, the growth inhibition in assay [1] is 0.45%; in assay [2], -8.25%; in assay [3] it was 15.8%; in assay [4] it was 0.7%; in assay [5], 10.6%; in assay [6], 16.1%.

Consider `CC(O)c1nc2c3ccccc3ccc2n1C` (stereo unspecified), for which the growth inhibition in assay [1] was -6.15%; in assay [2] it was -0.2%; in assay [3], -6.45%; in assay [4] it was -42.6%; in assay [5] it was -1.25%; in assay [6], -8.6%.

Consider `O=c1[nH]c(=S)[nH]c2[nH]c(=S)ncc12`, for which the growth inhibition was -26.8% in assay [1]; -43.1% in assay [2]; -31.8% in assay [3]; 1.9% in assay [4]; -13.1% in assay [5]; -15.1% in assay [6].

`CCOC(=O)C1=C(NC(=O)C(c2ccccc2)c2ccccc2)OCC1`: the growth inhibition is 4.7% in assay [1]; 4.75% in assay [2]; 5.05% in assay [3]; -48.5% in assay [4]; -13.3% in assay [5]; 7.85% in assay [6].

As for `O=C(O)c1ccc(SSc2ccc(C(=O)O)cn2)nc1`, the growth inhibition in assay [1] was 9.9%; in assay [2], 19.1%; in assay [3] it was -13.3%; in assay [4], -8.5%; in assay [5], 6.7%; in assay [6], 14.9%.

For `O=C(Nc1ccc([N+](=O)[O-])cc1Cl)OCCc1ccccn1`, the growth inhibition in assay [1] was 3.25%; in assay [2], 26.9%; in assay [3] it was 23.6%; in assay [4], -10.6%; in assay [5], 52%; in assay [6] it was 20.5%.
